# Laboratory results published in ChEMBL document CHEMBL1961873, “Compounds: GSK PKIS; Assays: Nanosyn kinase panel” (2012).
# Legend:
# [1] = target: Protein kinase C gamma type (Homo sapiens) (UniProt P05129); settings: at 1 µM;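 note: each value is an averaged percent inhibition of the enzyme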
# [2] = target: T1, Protein kinase C iota type (Homo sapiens) (UniProt P41743); settings: at 0.1 µM
# T1 sequence (whole entry): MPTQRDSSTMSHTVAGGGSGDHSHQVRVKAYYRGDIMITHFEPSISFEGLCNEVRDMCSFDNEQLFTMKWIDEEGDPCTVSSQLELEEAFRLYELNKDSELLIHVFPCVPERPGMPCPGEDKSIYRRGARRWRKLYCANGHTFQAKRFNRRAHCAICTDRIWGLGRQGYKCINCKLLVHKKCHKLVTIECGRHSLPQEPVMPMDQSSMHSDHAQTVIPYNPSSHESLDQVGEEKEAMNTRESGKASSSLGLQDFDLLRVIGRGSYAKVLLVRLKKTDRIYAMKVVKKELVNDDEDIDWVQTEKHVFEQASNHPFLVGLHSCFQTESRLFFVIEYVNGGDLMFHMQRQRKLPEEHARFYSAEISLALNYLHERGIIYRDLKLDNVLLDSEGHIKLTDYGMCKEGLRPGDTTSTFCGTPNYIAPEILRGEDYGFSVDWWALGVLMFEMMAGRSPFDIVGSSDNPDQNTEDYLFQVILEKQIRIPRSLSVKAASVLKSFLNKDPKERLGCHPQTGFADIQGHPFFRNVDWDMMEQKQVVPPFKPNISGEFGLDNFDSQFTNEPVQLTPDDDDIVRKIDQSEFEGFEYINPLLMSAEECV
# [3] = target: T1, Protein kinase C iota type (Homo sapiens); settings: at 1 µM
# [4] = target: Protein kinase C theta type (Homo sapiens) (UniProt Q04759); settings: at 0.1 µM
# Protein kinase C theta type (Homo sapiens), sequence (Q04759 whole entry, looked up): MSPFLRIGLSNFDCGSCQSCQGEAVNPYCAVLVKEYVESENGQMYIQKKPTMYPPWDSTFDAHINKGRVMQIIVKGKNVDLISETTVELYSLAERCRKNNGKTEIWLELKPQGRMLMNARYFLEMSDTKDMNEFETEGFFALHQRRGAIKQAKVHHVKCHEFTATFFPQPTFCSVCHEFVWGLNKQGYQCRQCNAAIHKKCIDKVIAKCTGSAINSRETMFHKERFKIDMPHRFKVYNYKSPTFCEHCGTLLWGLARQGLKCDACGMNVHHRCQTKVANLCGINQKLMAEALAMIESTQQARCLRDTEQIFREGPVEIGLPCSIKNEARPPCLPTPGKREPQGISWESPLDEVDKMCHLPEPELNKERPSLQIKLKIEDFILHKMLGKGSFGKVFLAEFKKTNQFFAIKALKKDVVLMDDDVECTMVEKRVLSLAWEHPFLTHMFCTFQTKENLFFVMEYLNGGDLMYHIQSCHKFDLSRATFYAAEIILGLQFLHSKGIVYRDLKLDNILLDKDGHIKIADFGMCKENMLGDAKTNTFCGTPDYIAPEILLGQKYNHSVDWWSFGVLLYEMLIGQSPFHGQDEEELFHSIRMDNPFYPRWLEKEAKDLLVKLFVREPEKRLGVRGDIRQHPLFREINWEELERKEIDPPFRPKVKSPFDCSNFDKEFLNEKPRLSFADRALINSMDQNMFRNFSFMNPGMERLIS
# [5] = target: Protein kinase C theta type (Homo sapiens) (UniProt Q04759); settings: at 1 µM
# [6] = target: Protein kinase C beta type (Homo sapiens) (UniProt P05771); settings: at 0.1 µM
# Protein kinase C beta type (Homo sapiens), sequence (P05771 2-671 limits assumed): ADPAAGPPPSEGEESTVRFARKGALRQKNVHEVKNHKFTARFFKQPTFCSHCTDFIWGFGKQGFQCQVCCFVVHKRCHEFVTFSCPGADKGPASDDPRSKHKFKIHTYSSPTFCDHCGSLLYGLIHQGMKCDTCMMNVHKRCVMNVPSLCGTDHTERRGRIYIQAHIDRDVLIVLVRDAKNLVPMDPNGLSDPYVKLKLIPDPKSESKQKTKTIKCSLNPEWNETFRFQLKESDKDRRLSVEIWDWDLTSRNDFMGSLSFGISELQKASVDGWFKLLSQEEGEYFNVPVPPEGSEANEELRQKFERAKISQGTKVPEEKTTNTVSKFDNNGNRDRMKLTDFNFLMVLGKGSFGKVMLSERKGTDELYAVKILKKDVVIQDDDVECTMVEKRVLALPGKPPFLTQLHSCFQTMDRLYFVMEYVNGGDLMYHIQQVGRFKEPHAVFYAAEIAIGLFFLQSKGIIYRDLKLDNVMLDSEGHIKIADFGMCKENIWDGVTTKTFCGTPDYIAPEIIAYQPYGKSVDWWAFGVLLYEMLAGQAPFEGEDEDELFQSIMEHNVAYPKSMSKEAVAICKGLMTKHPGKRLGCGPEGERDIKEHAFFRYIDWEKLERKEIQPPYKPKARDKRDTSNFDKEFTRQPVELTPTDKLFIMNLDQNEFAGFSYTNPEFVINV
# [7] = target: Protein kinase C beta type (Homo sapiens) (UniProt P05771); settings: at 1 µM
# [8] = target: T2, Serine/threonine-protein kinase D1 (Homo sapiens) (UniProt Q15139); settings: at 0.1 µM
# T2 sequence (whole entry): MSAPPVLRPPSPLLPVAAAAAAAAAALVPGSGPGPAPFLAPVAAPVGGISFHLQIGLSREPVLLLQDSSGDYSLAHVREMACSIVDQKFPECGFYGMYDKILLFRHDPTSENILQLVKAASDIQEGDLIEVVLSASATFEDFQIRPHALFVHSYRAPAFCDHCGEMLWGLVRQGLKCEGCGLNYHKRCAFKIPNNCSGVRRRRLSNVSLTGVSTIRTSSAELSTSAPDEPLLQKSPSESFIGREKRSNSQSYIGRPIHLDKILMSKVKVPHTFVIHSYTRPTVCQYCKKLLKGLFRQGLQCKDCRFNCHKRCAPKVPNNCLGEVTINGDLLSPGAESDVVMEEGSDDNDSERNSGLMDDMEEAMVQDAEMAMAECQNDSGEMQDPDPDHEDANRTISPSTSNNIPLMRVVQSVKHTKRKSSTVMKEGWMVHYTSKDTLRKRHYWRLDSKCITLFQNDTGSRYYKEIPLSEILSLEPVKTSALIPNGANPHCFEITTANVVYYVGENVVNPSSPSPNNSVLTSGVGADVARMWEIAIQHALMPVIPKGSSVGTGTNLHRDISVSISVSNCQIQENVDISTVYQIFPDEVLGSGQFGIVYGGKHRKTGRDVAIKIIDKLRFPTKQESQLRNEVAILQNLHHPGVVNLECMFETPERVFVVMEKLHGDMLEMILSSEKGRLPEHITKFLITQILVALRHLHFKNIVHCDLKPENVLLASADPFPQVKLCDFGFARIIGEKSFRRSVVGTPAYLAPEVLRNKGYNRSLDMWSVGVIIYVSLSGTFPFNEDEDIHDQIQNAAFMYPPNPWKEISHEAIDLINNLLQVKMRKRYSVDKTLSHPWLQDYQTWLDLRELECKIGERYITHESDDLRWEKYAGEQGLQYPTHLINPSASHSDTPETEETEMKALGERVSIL
# [9] = target: T2, Serine/threonine-protein kinase D1 (Homo sapiens); settings: at 1 µM
# [10] = target: T3, Serine/threonine-protein kinase D2 (Homo sapiens) (UniProt Q9BZL6); settings: at 0.1 µM
# T3 sequence (whole entry): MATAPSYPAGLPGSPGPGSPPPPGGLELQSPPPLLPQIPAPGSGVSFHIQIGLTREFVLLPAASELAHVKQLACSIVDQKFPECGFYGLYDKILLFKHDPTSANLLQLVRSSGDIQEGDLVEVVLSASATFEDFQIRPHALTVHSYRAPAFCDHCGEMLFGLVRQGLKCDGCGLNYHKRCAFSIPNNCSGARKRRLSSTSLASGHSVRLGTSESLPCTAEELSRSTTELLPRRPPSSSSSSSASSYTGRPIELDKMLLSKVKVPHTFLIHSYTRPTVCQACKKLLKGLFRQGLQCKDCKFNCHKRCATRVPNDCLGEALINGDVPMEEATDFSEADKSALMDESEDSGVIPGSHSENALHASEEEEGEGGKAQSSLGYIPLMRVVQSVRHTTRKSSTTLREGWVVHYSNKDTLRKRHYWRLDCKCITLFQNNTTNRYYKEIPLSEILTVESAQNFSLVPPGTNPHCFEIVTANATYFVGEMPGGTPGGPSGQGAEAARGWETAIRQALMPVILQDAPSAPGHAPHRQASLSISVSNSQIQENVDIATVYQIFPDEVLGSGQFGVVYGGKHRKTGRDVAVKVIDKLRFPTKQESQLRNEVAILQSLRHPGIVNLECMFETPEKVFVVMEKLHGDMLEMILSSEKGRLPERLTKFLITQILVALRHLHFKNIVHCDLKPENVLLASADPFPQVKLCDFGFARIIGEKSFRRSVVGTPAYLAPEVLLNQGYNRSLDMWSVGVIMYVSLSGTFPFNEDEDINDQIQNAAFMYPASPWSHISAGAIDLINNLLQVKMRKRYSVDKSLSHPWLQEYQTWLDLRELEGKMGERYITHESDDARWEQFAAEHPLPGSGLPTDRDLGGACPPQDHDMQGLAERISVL
# [11] = target: T3, Serine/threonine-protein kinase D2 (Homo sapiens); settings: at 1 µM
# [12] = target: T4, Serine/threonine-protein kinase D3 (Homo sapiens) (UniProt O94806); settings: at 0.1 µM
# T4 sequence (whole entry): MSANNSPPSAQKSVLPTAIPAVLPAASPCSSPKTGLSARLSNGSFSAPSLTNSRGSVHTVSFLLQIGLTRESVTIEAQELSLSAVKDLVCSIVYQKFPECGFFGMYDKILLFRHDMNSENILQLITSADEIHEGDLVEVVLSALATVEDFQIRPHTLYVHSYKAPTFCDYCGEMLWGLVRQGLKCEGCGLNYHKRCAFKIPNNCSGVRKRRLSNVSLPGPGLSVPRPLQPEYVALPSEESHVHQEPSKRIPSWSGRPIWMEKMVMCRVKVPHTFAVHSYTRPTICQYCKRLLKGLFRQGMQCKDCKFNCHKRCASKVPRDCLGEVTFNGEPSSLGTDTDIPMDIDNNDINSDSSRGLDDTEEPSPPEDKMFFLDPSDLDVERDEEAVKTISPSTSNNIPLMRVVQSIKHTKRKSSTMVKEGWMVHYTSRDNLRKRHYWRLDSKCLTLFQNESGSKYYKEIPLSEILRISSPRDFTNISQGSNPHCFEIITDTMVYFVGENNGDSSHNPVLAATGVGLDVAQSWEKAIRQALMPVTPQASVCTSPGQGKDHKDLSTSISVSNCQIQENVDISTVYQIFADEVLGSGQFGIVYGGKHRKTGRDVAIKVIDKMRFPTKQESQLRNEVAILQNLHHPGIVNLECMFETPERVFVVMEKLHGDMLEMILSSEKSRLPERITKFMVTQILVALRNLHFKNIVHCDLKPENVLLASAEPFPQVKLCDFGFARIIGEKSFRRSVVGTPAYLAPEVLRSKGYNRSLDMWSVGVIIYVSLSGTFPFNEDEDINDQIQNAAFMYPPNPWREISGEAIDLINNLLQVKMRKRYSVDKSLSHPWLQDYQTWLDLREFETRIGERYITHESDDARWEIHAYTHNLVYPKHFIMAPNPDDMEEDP
# [13] = target: T4, Serine/threonine-protein kinase D3 (Homo sapiens); settings: at 1 µM
# [14] = target: T5, cGMP-dependent protein kinase 1 (Homo sapiens) (UniProt Q13976); settings: at 0.1 µM
# T5 sequence (whole entry): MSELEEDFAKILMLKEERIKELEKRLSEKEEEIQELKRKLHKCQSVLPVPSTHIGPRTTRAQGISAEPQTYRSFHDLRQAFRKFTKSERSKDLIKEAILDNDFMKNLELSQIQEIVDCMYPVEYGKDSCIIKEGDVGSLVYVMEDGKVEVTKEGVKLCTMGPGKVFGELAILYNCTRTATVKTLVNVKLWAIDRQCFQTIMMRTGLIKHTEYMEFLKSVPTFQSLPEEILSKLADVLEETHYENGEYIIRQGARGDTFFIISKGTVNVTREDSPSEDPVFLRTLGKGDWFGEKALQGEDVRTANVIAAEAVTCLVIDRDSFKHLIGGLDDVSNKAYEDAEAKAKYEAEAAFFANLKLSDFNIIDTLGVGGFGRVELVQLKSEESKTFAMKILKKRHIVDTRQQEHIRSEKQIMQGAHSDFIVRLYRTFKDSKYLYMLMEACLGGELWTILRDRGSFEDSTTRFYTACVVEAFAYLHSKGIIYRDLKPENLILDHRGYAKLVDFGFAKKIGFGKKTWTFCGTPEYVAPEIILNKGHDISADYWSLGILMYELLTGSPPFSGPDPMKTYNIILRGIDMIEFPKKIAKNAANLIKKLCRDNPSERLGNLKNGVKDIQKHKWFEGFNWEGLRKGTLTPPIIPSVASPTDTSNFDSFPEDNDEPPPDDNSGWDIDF
# [15] = target: T5, cGMP-dependent protein kinase 1 (Homo sapiens); settings: at 1 µM
# [16] = target: T6, cGMP-dependent protein kinase 2 (Homo sapiens) (UniProt Q13237); settings: at 0.1 µM
# T6 sequence (whole entry): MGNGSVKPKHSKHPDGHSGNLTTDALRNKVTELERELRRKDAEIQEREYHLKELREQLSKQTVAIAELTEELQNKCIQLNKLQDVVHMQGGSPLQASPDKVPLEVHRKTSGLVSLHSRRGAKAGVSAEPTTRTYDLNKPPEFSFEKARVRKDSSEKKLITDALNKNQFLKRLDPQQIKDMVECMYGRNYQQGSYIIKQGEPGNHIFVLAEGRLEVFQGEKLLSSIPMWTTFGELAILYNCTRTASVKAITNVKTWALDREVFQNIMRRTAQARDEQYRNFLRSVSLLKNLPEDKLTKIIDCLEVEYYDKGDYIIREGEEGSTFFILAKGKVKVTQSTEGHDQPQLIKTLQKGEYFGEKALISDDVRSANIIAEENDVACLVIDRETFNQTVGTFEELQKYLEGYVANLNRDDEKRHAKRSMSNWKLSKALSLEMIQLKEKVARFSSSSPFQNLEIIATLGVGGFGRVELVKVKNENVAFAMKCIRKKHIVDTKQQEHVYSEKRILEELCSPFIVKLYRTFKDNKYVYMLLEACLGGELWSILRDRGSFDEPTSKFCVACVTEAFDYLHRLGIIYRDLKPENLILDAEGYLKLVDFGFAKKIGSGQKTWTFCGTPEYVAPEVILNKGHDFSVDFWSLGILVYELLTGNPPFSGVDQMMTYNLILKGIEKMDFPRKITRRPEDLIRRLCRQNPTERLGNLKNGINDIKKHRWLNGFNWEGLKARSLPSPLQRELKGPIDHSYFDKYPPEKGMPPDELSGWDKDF
# [17] = target: T6, cGMP-dependent protein kinase 2 (Homo sapiens); settings: at 1 µM
# [18] = target: T7, cAMP-dependent protein kinase catalytic subunit PRKX (Homo sapiens) (UniProt P51817); settings: at 0.1 µM
# T7 sequence (whole entry): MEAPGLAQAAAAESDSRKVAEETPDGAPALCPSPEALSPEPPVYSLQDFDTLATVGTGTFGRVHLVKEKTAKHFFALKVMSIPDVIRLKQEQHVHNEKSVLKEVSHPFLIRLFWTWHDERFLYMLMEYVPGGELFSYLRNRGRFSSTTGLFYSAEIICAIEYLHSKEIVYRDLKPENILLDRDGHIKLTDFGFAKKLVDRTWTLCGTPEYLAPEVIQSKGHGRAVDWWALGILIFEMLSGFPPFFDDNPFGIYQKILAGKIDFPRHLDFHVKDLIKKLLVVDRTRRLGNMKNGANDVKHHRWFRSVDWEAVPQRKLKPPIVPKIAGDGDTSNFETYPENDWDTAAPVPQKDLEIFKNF
# [19] = target: T7, cAMP-dependent protein kinase catalytic subunit PRKX (Homo sapiens); settings: at 1 µM
# [20] = target: Rho-associated protein kinase 1 (Homo sapiens) (UniProt Q13464); settings: at 0.1 µM;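 note: values are mean percent inhibition of ROCK1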
# Rho-associated protein kinase 1 (Homo sapiens), sequence (Q13464 2-1354 limits assumed): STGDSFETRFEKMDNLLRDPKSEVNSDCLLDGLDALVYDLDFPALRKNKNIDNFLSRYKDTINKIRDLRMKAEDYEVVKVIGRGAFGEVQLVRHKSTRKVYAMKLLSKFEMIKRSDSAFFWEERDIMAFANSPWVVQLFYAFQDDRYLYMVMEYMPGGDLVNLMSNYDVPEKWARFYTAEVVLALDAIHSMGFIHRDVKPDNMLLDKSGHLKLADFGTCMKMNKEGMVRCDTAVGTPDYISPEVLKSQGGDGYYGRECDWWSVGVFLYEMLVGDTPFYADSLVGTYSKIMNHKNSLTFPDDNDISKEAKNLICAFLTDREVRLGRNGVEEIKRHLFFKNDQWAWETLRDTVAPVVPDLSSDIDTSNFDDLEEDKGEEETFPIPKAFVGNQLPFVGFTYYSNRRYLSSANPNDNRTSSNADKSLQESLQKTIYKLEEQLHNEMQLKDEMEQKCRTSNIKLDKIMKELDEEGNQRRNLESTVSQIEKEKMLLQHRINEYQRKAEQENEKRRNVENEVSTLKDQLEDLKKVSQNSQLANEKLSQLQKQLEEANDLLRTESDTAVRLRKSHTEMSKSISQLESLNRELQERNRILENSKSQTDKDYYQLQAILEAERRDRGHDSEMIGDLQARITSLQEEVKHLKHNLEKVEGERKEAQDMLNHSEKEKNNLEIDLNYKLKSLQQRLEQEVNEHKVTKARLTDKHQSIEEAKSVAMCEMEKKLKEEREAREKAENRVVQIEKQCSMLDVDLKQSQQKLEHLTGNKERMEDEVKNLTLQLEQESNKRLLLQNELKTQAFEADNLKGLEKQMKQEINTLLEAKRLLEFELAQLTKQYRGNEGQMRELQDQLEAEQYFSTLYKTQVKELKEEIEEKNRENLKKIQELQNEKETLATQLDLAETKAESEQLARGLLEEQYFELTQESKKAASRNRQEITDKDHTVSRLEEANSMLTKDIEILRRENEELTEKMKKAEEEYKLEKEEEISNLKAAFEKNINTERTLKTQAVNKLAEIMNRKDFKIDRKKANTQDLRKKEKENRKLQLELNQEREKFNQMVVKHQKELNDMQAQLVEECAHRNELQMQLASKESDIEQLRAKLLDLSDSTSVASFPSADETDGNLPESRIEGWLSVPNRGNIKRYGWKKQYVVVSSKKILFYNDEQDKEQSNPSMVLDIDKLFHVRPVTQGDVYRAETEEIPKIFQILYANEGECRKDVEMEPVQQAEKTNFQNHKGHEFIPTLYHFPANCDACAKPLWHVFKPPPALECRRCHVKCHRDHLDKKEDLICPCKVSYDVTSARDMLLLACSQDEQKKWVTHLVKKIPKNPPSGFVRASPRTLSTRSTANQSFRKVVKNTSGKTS
SMILES,inhibition [1] [%],inhibition [2] [%],inhibition [3] [%],inhibition [4] [%],inhibition [5] [%],inhibition [6] [%],inhibition [7] [%],inhibition [8] [%],inhibition [9] [%],inhibition [10] [%],inhibition [11] [%],inhibition [12] [%],inhibition [13] [%],inhibition [14] [%],inhibition [15] [%],inhibition [16] [%],inhibition [17] [%],inhibition [18] [%],inhibition [19] [%],inhibition [20] [%]
c1ccc(Nc2ncc(-c3ccccc3)o2)cc1,4.48,1.64,0.9,1.93,2.27,1.46,2.63,4.37,7.71,4.47,8.41,4.57,8.93,5.37,6.06,3.62,5.4,2.38,3.33,1.88
CN(C)C(=O)O[C@@H]1CN[C@@H](C#Cc2cc3ncnc(Nc4ccc(OCc5cccc(F)c5)c(Cl)c4)c3s2)C1,-0.54,-1.15,0,-0.8,-1.63,0.88,0.87,0.32,3.71,0.79,5.06,1.06,4.35,-0.86,1.64,0.46,2.7,-0.77,-1.92,-0.58
CN(C)c1cc2c(Nc3ccc4c(cnn4Cc4ccccc4)c3)ncnc2cn1,-1.38,0.79,1.74,0.5,0.28,0.51,0.93,2.68,5.12,3.3,4.01,3.24,4.21,0.2,4.15,2.57,2.77,1.48,0.84,0.25
COc1cc2ncnc(Nc3ccc(C)c(O)c3)c2cc1OC,7.37,3.5,1.78,3.41,5.28,2.8,5.81,4.73,9.92,5.41,10.5,5.98,8.58,3.2,3.61,2.18,3.65,2.05,2.06,0.48
